The text below walks through data of the supplement of paper PMC11417369.

± gives the standard deviation of the averaged measurements. In all, about 25,000 sequences were measured (“ln(normalized median fluorescence intensity)”: median about 8.9, highest 2% from about 10 on). For the sample, the highest values were picked, then their nearest neighbours and some sequences at random.

The experiment concerns PfAP2-LT AP2 domain (GST-tagged). In words: gcPBM binding intensity (ln(normalized median fluorescence intensity)); higher = stronger DNA binding. The gist of the method:
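For binding intensity, the highest Masliner-normalised natural-log median intensity across replicate spots of either probe orientation was taken. Protein bound to the array was stained with Alexa488 anti-GST antibody and scanned at 488 nm. The protein, GST-tagged P. falciparum DNA-binding domains from E. coli at about 25 μg on average, had been applied for 1 h to an Agilent 4 × 180k array of primer-extended double-stranded 36-bp intergenic genomic probes and negative controls.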
As to “AAAATTCATATATACACACACGCACATATATATATA [CACACA_site90]”, the “gcPBM binding intensity (ln)” value was 9.71 ± 0.21.
Turning to “GTAAATACACATATGTGTACATATATATATATATAT [XGTACX_site3696]”, the “gcPBM binding intensity (ln)” value is 9.67 ± 0.31.
For “ATTTAATACAAATACACACACAAATAAATACAGATA [CACACA_site5956]”, the “gcPBM binding intensity (ln)” value came out at 9.47 ± 0.26.
“AAAAAAAAAAAAAGTACACACATACAGATAAATATA [CACACA_site5067]”: the “gcPBM binding intensity (ln)” value is 9.16 ± 0.48.
On to “TAACAAAAAGCACTTAGTACATATATATATATATAT [XGTACX_site1099]”, for which the “gcPBM binding intensity (ln)” value stood at 9.88 ± 0.44.
For the sequence “CAATCAAATGGACACACACACACCTAAACATAAAAG [CACACA_site5524]”, the “gcPBM binding intensity (ln)” value was 10 ± 0.3.
For “AACTCACGAGGACACACACACATATATATATATATA [CACACA_site4711]” the value was 10.38 ± 0.035; for “AAAAAAAAAAAAAACACACACACACCCATACAAAAT [CACACA_site1446]”, 10.12 ± 0.064.
With “AGACATATAATATATACACACATATATATATATATA [CACACA_site1066]” the figure was 9.93 ± 0.085; with “TTATCATTATATAGTTGTACATATTTATTTATAAAA [XGTACX_site2310]”, 8.45 ± 0.44; with “GGAGCACCCAGACACACACACACATATATATATATA [CACACA_site336]”, 10.4 ± 0.19.
“ATTCTACACAGACATACACACATATATATATATATA [CACACA_site5826]”: the “gcPBM binding intensity (ln)” value amounted to 9.835 ± 0.078.
With “AAAAAAAAAACATACACACATACATACATATATATT [CACACA_site949]” the figure was 9.28 ± 0.27.
For “TGAACTCACGAGCACACACACACATATATATATATA [CACACA_site8248]” the value was 10.3 ± 0.25; for “AATTTTCTACAAATGTGTACTAAATAAAATATTACT [XGTACX_site7175]”, 8.63 ± 0.39; for “ATATATATATATATATGTACATATATTCGATTATTA [XGTACX_site557]”, 9.695 ± 0.035.
With “AAAAATAAAAATTGCACACTAAAAAATTACGCACGA [CACACA_site3418]” the figure was 8.94 ± 0.35; with “TATATATTATGACCACCACACACCTATACGCATAAC [CACACA_site2447]”, 9.44 ± 0.085; with “AATGAAAAGGAACATACACACCCCATATAAATATAT [CACACA_site7588]”, 9.62 ± 0.13.
Take “TTATATGTATGAACAAGTACATGCTATAATTATAAA [XGTACX_site1399]”: the “gcPBM binding intensity (ln)” value came to 8.57 ± 0.46.
With “AAAATAAGCGTGAAACGTACATATTACATTATTATA [XGTACX_site8914]” the figure was 8.78 ± 0.56.
With “TTAAACCGTGGGAGCACACACACACCCAGACACATA [CACACA_site4337]” the figure was 9.7 ± 0.31; with “TACTATAACAGACATACACACAAAAAAAAAAAAAAA [CACACA_site538]”, 9.03 ± 0.47; with “ATATAAATAATATAAATACACACTAAAAAAAATATA [CACACA_site542]”, 8.88 ± 0.44.
With “TATATATAATATATATATATGGAAATTCTTTTAAAT [XGTACX_negctrl_site50]” the figure was 8.41 ± 0.38.
Turning to “TATATAAATATACACCCACACACATATATATATATA [CACACA_site9247]”, the “gcPBM binding intensity (ln)” value turned out to be 9.61 ± 0.28.
As to “TTTTTTTTGGAATTCACACAAATATAACATGGGTAT [CACACA_site5185]”, the “gcPBM binding intensity (ln)” value worked out at 8.7 ± 0.38.
Take “ATACGAAGTACGTACACACACTTATATGTTACTAAA [CACACA_site7812]”: the “gcPBM binding intensity (ln)” value was 9.26 ± 0.33.
For “TTTAAAACCTTACATACACACAAATATGTAAATATA [CACACA_site6464]” the value was 8.75 ± 0.42.
With “ATTCAAAAGATGTATACACACATGTGGATAATATAA [CACACA_site2443]”, the “gcPBM binding intensity (ln)” value is 9.21 ± 0.48.
In the case of “GTATTATAGTATAATACACACCCAAATATTAAAAAG [CACACA_site7404]”, the “gcPBM binding intensity (ln)” value was 9.02 ± 0.41.
With “ATAAAACAAAGACACACACACATACACAAAAAAAAA [CACACA_site7752]” the figure was 9.99 ± 0.42; with “AAAACAATATACTGTAGTACTGATGATATATATATA [XGTACX_site7798]”, 9.01 ± 0.38; with “ACATACACATATACATGTACATATATATATATATAT [XGTACX_site5082]”, 9.68 ± 0.3.
For “ACCTATTTCAAACACACACACACACCCACAAACATA [CACACA_site977]” the value was 10.1 ± 0.33.
For “AAAGAAAAAAAAAACACACACACACGCATTCAATAT [CACACA_site6169]” the value was 10.1 ± 0.13; for “TATATATACATATACACACACACACCCATATATATA [CACACA_site2246]”, 10 ± 0.11.
As to “AGCCTCGGGGTCATATATATATATATATATATATAT [CACACA_negctrl_site512]”, the “gcPBM binding intensity (ln)” value was 10.35 ± 0.05.
With “TCTCATAGTAGACACACACACACACGCACATATATA [CACACA_site6916]” the figure was 10.1 ± 0.31; with “AAAAAAAAAAAACACACACACACATACCCATACATA [CACACA_site5575]”, 9.98 ± 0.22; with “ATATTATTTTAAAGTACACACATATATTAATATATA [CACACA_site2315]”, 8.76 ± 0.38.
With “CACGCACGCAGACACACACACACACGCACATATATA [CACACA_site6303]” the figure was 10.2 ± 0.38; with “TTTCTTTTTTTTTTTTTTTCTGGCTTTTTCTCTTTT [TGCATGCA_negctrl_site599]”, 8.69 ± 0.49.
With “AAAAAAAAAAAATACACACAAACACAAATTAAATAA [CACACA_site3809]” the figure was 9.32 ± 0.32.
